High-throughput results (PubChem BioAssay)
In the library only some 9.2% were active in any assay of this set; here they are far more common.
SMN2 splice enh: SMN2 splice variant enhancement; 2.8% of 210,000 active; HEK293 SMN2-luciferase splicing reporter, luminescence, 30-36 h; Potency, µM (series often up to 46.1 µM), most hits filed as activators; also: nearly all actives have a fitted effect of over 55% in size
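HEK293 cells carry an SMN2 […]–luciferase reporter in which exon 7 inclusion puts luciferase in frame. Cells were plated 10-12 h before compound addition, then incubated 30-36 h at 37C. ONE-Glo luminescence was read; sodium butyrate at 4.5 mM final served as control.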
FLuc modulator: inhibits or activates purified firefly luciferase, miR-21 counter-screen; P08659; purified FLuc, Km substrates, luminescence inhibition; Potency, µM (series often up to 57.5 µM), usual class: inhibitors; 6.9% of 360,000 active; also: nearly all actives have a fitted effect of over 55% in size
Target sequence (P08659 whole entry, looked up): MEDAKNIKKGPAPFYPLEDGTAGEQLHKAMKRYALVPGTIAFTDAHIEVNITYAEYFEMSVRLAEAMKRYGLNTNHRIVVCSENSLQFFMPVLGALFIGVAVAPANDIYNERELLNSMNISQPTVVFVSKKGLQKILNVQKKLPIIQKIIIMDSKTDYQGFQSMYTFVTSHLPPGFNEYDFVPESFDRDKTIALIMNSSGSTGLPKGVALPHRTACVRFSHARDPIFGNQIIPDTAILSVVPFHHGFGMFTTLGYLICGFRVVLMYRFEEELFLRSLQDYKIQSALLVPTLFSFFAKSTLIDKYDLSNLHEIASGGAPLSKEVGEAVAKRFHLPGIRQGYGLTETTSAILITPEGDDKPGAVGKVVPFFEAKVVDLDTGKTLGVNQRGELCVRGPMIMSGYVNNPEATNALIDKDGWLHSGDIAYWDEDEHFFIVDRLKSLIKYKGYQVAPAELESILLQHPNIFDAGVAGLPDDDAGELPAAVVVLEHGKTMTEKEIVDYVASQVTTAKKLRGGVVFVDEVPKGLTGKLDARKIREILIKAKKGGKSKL
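Biochemical qHTS of compounds, final roughly 60 µM downward over six points, against 10 nM purified firefly luciferase using Km concentrations of substrates (10 uM D-luciferin, 10 uM ATP) in Tris acetate pH 7.5 buffer; luminescence output.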
Rab9 prom act: activators of Rab9 promoter | Huh7 Rab9 promoter-luciferase reporter, luminescence, 24 h | Potency, µM (highest dose often 9.22 µM), hits mostly activators | 2.8% of 320,000 active | AID 485297; also: nearly all actives have a fitted effect of over 60% in size
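Huh7 cells stably carrying Rab9 promoter–luciferase reporter, plated 1500 cells/well, compound added after 2 h and incubated 24 h at 37 °C; luciferase luminescence then read after 10 min with detection reagent.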
ELG1 DNA repair: blocks ELG1-dependent DNA repair in HEK293T cells. Potency, µM (highest dose often 46.1 µM), usual class: inhibitors. AID 504467. HEK293T ELG1-luciferase reporter, luminescence, 16 h; DNA damage induced by 5-fluorouridine. 2.3% of 330,000 active; also: nearly all actives have a fitted effect of over 55% in size
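Reporter activity after DNA damage by 5-fluorouridine is monitored. Compound-treated cells incubate 16 hr at 37 °C, then ONE-Glo is added for 30 min before luminescence reading.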
ELG1 genotoxic: genotoxicity induction in ELG1-luciferase HEK293T cells. HEK293T ELG1-luciferase reporter, luminescence, 16 h. Potency, µM (series often up to 46 µM), usual class: activators. 1.3% of 330,000 active. AID 504466; also: nearly all actives have a fitted effect of over 60% in size
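HEK293T cells expressing luciferase-tagged ELG1 were exposed to compound or DMSO vehicle for 16 hr at 37 °C and 5% CO2. Luciferase activity was then measured with ONE-Glo after 30 min at room temperature.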
NPC1 promoter act: NPC1 promoter activation; Huh7 NPC1 promoter luciferase reporter, 24 h; Potency, µM (highest dose often 9.22 µM), actives largely listed as activators; 2.4% of 320,000 active; also: nearly all actives have a fitted effect of over 60% in size
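Quantitative HTS used a cell-based reporter: Huh7 cells stably bearing the NPC1 promoter upstream of luciferase were treated with compounds for 24 h, and promoter activation was read as luminescence.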
Large screens that a line does not name were inactive. Calls follow the shape of the dose curve; as a rule, active = well fitted curve in the direction sought with a large enough effect; inconclusive = small, poorly fitted or top-dose-only effect, or another doubt; inactive = no such curve, though single readings can be large; an effect the other way counts as inactive or inconclusive.

COc1ccc(N2C(=O)c3ccccc3NC2c2ccccc2O)cc1 (stereo not drawn)	Rab9 prom act 1.26µM, ELG1 DNA repair inconclusive, ELG1 genotoxic inconclusive, NPC1 promoter act 1.41µM (no result: SMN2 splice enh)
Nc1cccc(-c2cc3ccccc3oc2=O)c1	FLuc modulator 19µM, ELG1 DNA repair inconclusive, ELG1 genotoxic inconclusive
COc1ccc(NC(=O)c2cccc3ccccc23)cc1	FLuc modulator inconclusive (no result: SMN2 splice enh)
CCC(C)NC(=O)c1ccc2c(Cl)c3c(nc2c1)CCC3 (stereo not drawn)	FLuc modulator 4.78µM, Rab9 prom act 2.51µM, ELG1 DNA repair inconclusive, ELG1 genotoxic inconclusive, NPC1 promoter act 2.82µM (no result: SMN2 splice enh)
COc1ccc2oc(=O)c(C(=O)Nc3ccccc3O)cc2c1	FLuc modulator 0.601µM, Rab9 prom act 0.398µM, ELG1 DNA repair inconclusive, ELG1 genotoxic 0.651µM, NPC1 promoter act 1µM (no result: SMN2 splice enh)
Cc1cc(NCc2ccccn2)n2ncc(-c3ccc(Cl)cc3)c2n1	FLuc modulator 11µM, Rab9 prom act inconclusive, ELG1 DNA repair inconclusive, NPC1 promoter act inconclusive (no result: SMN2 splice enh)
COC(=O)[C@@]1(Cc2ccc(OC)cc2)[C@H]2c3cc(C(=O)N4CCCC4)n(CCc4ccc(O)c(O)c4)c3C[C@H]2CN1C(=O)c1ccccc1	none (no result: FLuc modulator, Rab9 prom act, ELG1 DNA repair, ELG1 genotoxic, NPC1 promoter act)
CC(=O)c1cccc(Nc2nc(-c3sc(C)nc3C)cs2)c1	FLuc modulator inconclusive, ELG1 DNA repair 16µM (no result: SMN2 splice enh)
Cc1cccc(-n2ncc3c(=O)[nH]c(SCC(=O)NCCC4=CCCCC4)nc32)c1	none (no result: SMN2 splice enh)
CNC(=O)c1ccccc1NC(=O)c1cccc(S(=O)(=O)N2CCCCC2)c1	ELG1 DNA repair inconclusive (no result: SMN2 splice enh)
CC(=O)Nc1ccc(/C=C(\C#N)C(=O)NC2CCCCC2)cc1	ELG1 DNA repair inconclusive
CN(C(=O)c1ccc2c(Cl)c3c(nc2c1)CCC3)c1ccccc1	FLuc modulator 21.3µM, Rab9 prom act inconclusive, ELG1 DNA repair inconclusive, ELG1 genotoxic inconclusive, NPC1 promoter act inconclusive (no result: SMN2 splice enh)
COc1ccc(NC(=O)c2c(Cl)nc3ccccn23)cc1	SMN2 splice enh inconclusive, FLuc modulator inconclusive, Rab9 prom act 3.16µM, ELG1 DNA repair inconclusive, ELG1 genotoxic inconclusive
CC(C(=O)OCC(=O)c1ccc(Br)cc1)N1C(=O)C2C3C=CC(C3)C2C1=O (stereo not drawn)	FLuc modulator inconclusive (no result: SMN2 splice enh)
O=C(Nc1ccccn1)c1cc2ccccc2cc1O	FLuc modulator 2.4µM, Rab9 prom act 4µM, ELG1 DNA repair inconclusive, ELG1 genotoxic 2.3µM, NPC1 promoter act 3.5µM (no result: SMN2 splice enh)
Cc1ccc(C2=NNC(C(O)C(O)C(O)C(C)O)S2)cc1 (stereo not drawn)	FLuc modulator 24µM, ELG1 DNA repair inconclusive, ELG1 genotoxic inconclusive
CC(C)C(=O)Nc1cccc(C(=O)Nc2ccccc2C(=O)O)c1	FLuc modulator 7.6µM, ELG1 DNA repair inconclusive
CCC1(CC)NC(=O)N(CC(=O)OCc2nc3cc(C(=O)OC)ccc3c(=O)[nH]2)C1=O	none (no result: SMN2 splice enh)
COc1ccc(-n2c(SCC(=O)O)nc3sc4c(c3c2=O)CCCC4)cc1	none (no result: SMN2 splice enh)
O=C(Oc1ccc2c3c(c(=O)oc2c1)CCC3)c1ccccc1[N+](=O)[O-]	none
O=C(Nc1ccc(N=Nc2ccccc2)cc1)c1ccccc1Cl	SMN2 splice enh 11µM, FLuc modulator 3.8µM, Rab9 prom act 2.5µM, ELG1 DNA repair inconclusive, ELG1 genotoxic inconclusive, NPC1 promoter act 1.8µM
COc1ccc(NC(=O)N(Cc2cc3cc(OC)ccc3[nH]c2=O)CC2CCCO2)cc1 (stereo not drawn)	ELG1 DNA repair 10.3µM
COCCCNC(=S)N1CCN(c2nc(C)nc3sc4c(c23)CCCC4)CC1	ELG1 DNA repair 21µM (no result: SMN2 splice enh)
CC(C)(C)CC(=O)N1CCN(c2ccc(S(=O)(=O)N3CCOCC3)cc2[N+](=O)[O-])CC1	ELG1 DNA repair inconclusive (no result: SMN2 splice enh)
CNC(=O)C1CCC(Cn2c(=O)c3sccc3n(CC(=O)Nc3cc(F)ccc3F)c2=O)CC1 (stereo not drawn)	none (no result: SMN2 splice enh, Rab9 prom act, ELG1 DNA repair, ELG1 genotoxic, NPC1 promoter act)
O=C(N/N=C\c1ccc(S(=O)(=O)O)o1)c1ccc2c(c1)OCO2	FLuc modulator inconclusive (no result: SMN2 splice enh)
CCC(C)C(=O)Nc1nc2ccc(OC)cc2s1 (stereo not drawn)	FLuc modulator 12µM, Rab9 prom act 2.5µM, ELG1 DNA repair inconclusive, ELG1 genotoxic inconclusive, NPC1 promoter act 2.5µM (no result: SMN2 splice enh)
Nc1c(C(=O)c2ccc(Br)cc2)oc2ccccc12	SMN2 splice enh inconclusive, ELG1 DNA repair inconclusive
COc1ccc(C2CC(c3ccc(Br)cc3)=NN2C(=O)CSC2=NCCS2)cc1 (stereo not drawn)	ELG1 DNA repair inconclusive
CCC1Nc2ncnc(N3CCCCC3)c2N(Cc2ccc(OC)cc2)C1=O (stereo not drawn)	ELG1 DNA repair inconclusive (no result: SMN2 splice enh, FLuc modulator, Rab9 prom act, NPC1 promoter act)
CCOc1ccc(N2C(=O)c3ccccc3C2O)cc1 (stereo not drawn)	SMN2 splice enh 12.6µM, FLuc modulator 12µM, Rab9 prom act inconclusive, ELG1 DNA repair inconclusive, ELG1 genotoxic 9.2µM, NPC1 promoter act 3.16µM
